High-throughput results from PubChem BioAssay.
This is a sample that favours compounds with a hit; in the whole collection about 6.2% have one here.
HT1080 IDH1KD tx: qHTS for induction of synthetic lethality in tumor cells producing 2HG: qHTS for the HT-1080-IDH1KD cell line | Potency, µM (titrated, usually from 46.1 µM), usual class: cytotoxic | AID 686971, 2013 | 2% of 360,000 active | HT-1080 IDH1 knockdown viability, ATP luminescence, 48 h
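After a 2 h attachment period, IDH1KD HT-1080 cells took pin-transferred compound for 48 h at 37 °C; ATP-based luminescence after 10 min room-temperature reagent incubation reported viability.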
HT1080NT lethal: qHTS for induction of synthetic lethality in tumor cells producing 2HG: qHTS for the HT-1080-NT fibrosarcoma cell line | Potency, µM (doses to about 46.1 µM), most hits filed as cytotoxic | 1.6% of 360,000 active | HT-1080-NT fibrosarcoma viability, CellTiter-Glo ATP luminescence, 48 h;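 further: NT is the 2HG producing partner of a matched IDH1 knockdown line; nearly all actives have a fitted effect of over 55% in size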
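Toxicity toward the 2HG-producing NT line was scored as %Activity, normalised to DMSO and no-cell wells, from CellTiter-Glo luminescence after 48 hours' treatment.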
KB-V1 cytotox: qHTS assay for MDR1-selective chemotherapeutics: Primary screen using the drug-selected MDR subline cells KB-V1. AID 1347076, 2019. KB-V1 MDR cells viability, CellTiter-Glo, 72 h. Potency, µM (titrated, usually from 46.1 µM), usual class: cytotoxic. 3.4% of 400,000 active; further: nearly all actives have a fitted effect of over 60% in size
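Cytotoxicity toward P-gp-expressing KB-V1 cells was determined as loss of CellTiter-Glo luminescence after 72 h at 37 degrees C. Compounds were tested in quantitative HTS format across a concentration range, with curves fitted to normalized data.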
S2 tox: Viability Counterscreen for Primary qHTS for Inhibitors of ATXN expression; Potency, µM (series often up to 56.7 µM), usual class: cytotoxic; S2 cells (HEK-293 line with an ATXN2-luciferase reporter) viability, CellTiter-Fluor protease fluorescence, 24 h; 0.49% of 400,000 active; further: nearly all actives have a fitted effect of over 40% in size
ATXN2 expr inh: Primary qHTS for Inhibitors of ATXN expression; Potency, µM (highest dose often 57 µM), actives largely listed as inhibitors; AID 1745845, 2022; HEK-293 ATXN2-luciferase reporter, luminescence, 24 h; 0.72% of 360,000 active; further: nearly all actives have a fitted effect of over 55% in size
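ATXN2-luciferase reporter cells (luciferase flanked by upstream and downstream ATXN2 gene portions) were treated 24 h at 37 °C with compounds at up to 57 uM. SteadyGlo luminescence gave expression; GF-AFC fluorescence gave viability.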
KB-3-1 cytotox: qHTS assay for MDR1-selective chemotherapeutics: Primary screen using the parental adenocarcinoma cell KB-3-1; KB-3-1 viability, CellTiter-Glo ATP luminescence, 72 h; Potency, µM (highest dose often 46.1 µM), usual class: cytotoxic; 1.4% of 400,000 active; AID 1347075, 2019; further: nearly all actives have a fitted effect of over 60% in size
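Parental KB-3-1 adenocarcinoma cells in phenol-red-free DMEM with 10% FBS were pin-treated with compounds at several concentrations, incubated 72 h at 37 °C, and viability read by CellTiter-Glo luminescence; concentration-effect curves were fitted after normalization.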
A number is an active result; 0 = inactive; ? = inconclusive; - = no result shown. The call rests on the fitted dose curve; in most records, active means well fitted curve in the direction sought with a large enough effect; inconclusive means small, poorly fitted or top-dose-only effect, or another doubt; inactive means no such curve, though single readings can be large; an effect the other way counts as inactive or inconclusive.

SMILES | HT1080 IDH1KD tx | HT1080NT lethal | KB-V1 cytotox | S2 tox | ATXN2 expr inh | KB-3-1 cytotox
O=C(/C(=C/O)N=Nc1ccccc1)c1ccc(Cl)cc1 | 18.4µM | 16.4µM | ? | - | ? | 0
CCc1ccc(NC(=O)NCC2CCN(Cc3cccc(Cl)c3)CC2)cc1 | 0 | ? | 0 | ? | - | ?
Cc1ccc(CNc2nc(NCc3ccccc3)nc3ccsc23)c(C)c1 | ? | 25.9µM | ? | ? | ? | ?
COc1ccc(CCNC(=O)c2cc(-c3ccncc3)nc3c(Cl)cccc23)cc1OC | 0 | 0 | 23µM | 0 | 0 | 0
CN(Cc1ccccc1)c1ccc(C=O)cc1 | - | - | 0 | - | - | 0
O=C(CCc1ccccc1)NC(NC(=S)Nc1cccc(Cl)c1)C(Cl)(Cl)Cl (stereo not given) | 0 | 0 | ? | 0 | 0 | 0
Cc1ccc(CN(C(=O)COc2cc(C)c(Cl)c(C)c2)c2ccccn2)o1 | - | - | 0 | 0 | 0 | 0
Cc1ccc(S(=O)(=O)N2CCCCC2CCNC(=O)C(=O)NCc2ccco2)cc1 (stereo not given) | 13µM | ? | ? | 0 | 0 | ?
O=C(NCCn1cc(SCc2ccc(Cl)cc2)c2ccccc21)c1cccs1 | - | - | 0 | ? | 0 | 0
CCOc1ccc(N(CC)C(=O)c2cc3c(s2)-c2ccc(Cl)cc2SC3)cc1 | - | - | 0 | 0 | 0 | ?
CCOc1cc(NS(C)(=O)=O)c(OCC)cc1NC(=O)c1cccs1 | 0 | 0 | 9.2µM | ? | 0 | ?
O=C(Nc1cc(Cl)cc(Cl)c1)N1CCCN(Cc2ccccc2)CC1 | ? | 21µM | ? | 0 | 0 | 0
CCOC(=O)c1c(C)[nH]c(C(=O)COC(=O)CNC(=O)c2ccc(Cl)cc2)c1C | 0 | 0 | 4.1µM | 0 | 0 | 0
COc1ccc(N(Cc2ccccc2)C(=O)CSc2nnc(Cn3nnc4ccccc43)o2)cc1 | 0 | 0 | 8.2µM | 0 | ? | ?
CCOc1ccc2c(c1)-c1c(ssc1=S)C(C)(C)N2C(=O)CSC1=NCCS1 | 0 | 0 | 8.2µM | 0 | 0 | 0
CCN(CC)CCCCNc1nc2cc(Cl)c(Cl)cc2nc1-c1ccc(-c2cccs2)s1 | - | - | - | - | 22µM | -
COc1ccc(CN2CCOc3ccc(CN4CCC(Oc5cccnc5)CC4)cc3C2)cc1 | - | - | - | 0 | - | -
Cc1nc(-c2ccccn2)sc1C(=O)O | 0 | 0 | 0 | 0 | 0 | 0
Cc1ccc(NC(=O)/C=C/c2ccc([N+](=O)[O-])s2)c(C)c1 | 2.3µM | 2.6µM | 0 | ? | 8.9µM | ?
c1ccc(C2=NNC(=NC3CC3)SC2)cc1 | 18µM | ? | 0 | 0 | ? | ?
COc1ccc(OC)c(NC(=O)CN2CCC(C(=O)c3ccc(C)cc3)CC2)c1 | ? | 0 | 8.2µM | 0 | 0 | ?
O=C(Nc1nnc(-c2ccc(Cl)cc2)o1)C1=COCCO1 | 0 | 0 | 8.2µM | 0 | 0 | 0
Cc1ccc(S(=O)(=O)c2nnn3c2nc(NCc2ccc4c(c2)OCO4)c2sccc23)cc1 | - | - | 0 | - | - | 0
Cc1cccc(Cn2c(=O)n(Cc3ccccc3)c(=O)c3sc4ccccc4c32)c1 | - | - | 0 | 0 | 0 | 0
CC(C)C(=O)NC(=S)Nc1ccc(S(=O)(=O)Nc2ccccc2)cc1 | 0 | 0 | 23µM | 0 | 0 | 0
COc1ccc(C(C)(O)c2nc(-c3cccc(O)c3)cs2)cc1 (stereo not given) | 8.2µM | ? | 0 | ? | 0 | ?
